Our source for the B-score values is PubChem BioAssay AID488922 (Johns Hopkins Ion Channel Center, 2010).

The campaign covered roughly 310,000 compounds. About 3,800 (1.2%) were called active.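 Rule for the calls: active = ratio B-score over 3 SD below the library mean, with starting fluorescence within 5 SD of its mean; inactive = the rest, inconclusive results apart.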 Shown is part of a subset that was picked to be rich in actives.

In the assay the target is Potassium channel subfamily K member 9 (Homo sapiens) (UniProt Q9NPC2). Kind of assay: KCNK9 potassium channel inhibitors, primary screen, HEK293 cells, thallium flux (AID 488922).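 For B-score: negative B-score means less thallium flux so channel inhibition.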 Particulars: HEK293 KCNK9, FluxOR thallium flux fluorescence, at 10 µM; hits give low values.
Potassium channel subfamily K member 9 (Homo sapiens), sequence (Q9NPC2 whole entry, looked up): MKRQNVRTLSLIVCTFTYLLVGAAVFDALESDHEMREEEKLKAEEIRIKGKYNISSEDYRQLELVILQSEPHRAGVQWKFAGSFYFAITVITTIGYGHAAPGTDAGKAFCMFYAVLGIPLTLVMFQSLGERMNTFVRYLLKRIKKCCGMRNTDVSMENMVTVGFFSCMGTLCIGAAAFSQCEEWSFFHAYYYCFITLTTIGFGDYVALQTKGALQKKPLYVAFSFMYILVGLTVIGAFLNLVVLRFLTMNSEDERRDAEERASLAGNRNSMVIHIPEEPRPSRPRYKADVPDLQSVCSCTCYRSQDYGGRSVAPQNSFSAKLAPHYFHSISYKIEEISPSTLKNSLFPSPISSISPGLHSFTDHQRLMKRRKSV
On to `O=C(Cc1ccc(F)cc1)N1CCN=C1SCc1cccc([N+](=O)[O-])c1`, for which the B-score result was “inactive”. For `CC1(C)C2CC[C@]3(C)C(CC=C4[C@@H]5C[C@@](C)(CO)CC[C@]5(C(=O)O)CC[C@]43C)[C@@]2(C)CC[C@@H]1O` (some centres not stated), the B-score entry is “inactive”. The same measure for `COc1ccc(C)cc1NC(=O)CNCc1cccs1`: “inactive”; for `Cc1ccc(OCCNC(=O)CN2C(=O)NC3(CCCC3)C2=O)cc1`: “inactive”; for `CC[n+]1cc(C)ccc1/C=C/c1ccc(N(C)C)cc1`: -6.65 (active). For `COc1cccc(-c2cnc(OC(C)(C)C)nc2OC(C)(C)C)c1`, the B-score is -8.72 (active).

In the case of `Cc1cccc(N2CCN(C(c3ccccc3)c3nnnn3CC3CCCO3)CC2)c1C` (configuration not stated), the B-score entry was “inactive”. Consider `Cc1csc(/N=C/N(C)C)c1C#N`, for which the B-score result was “inactive”.

Take `Cc1ccc(N2C(=O)C(NC(=O)c3c(F)cccc3F)(C(F)(F)F)C3=C2CC(C)(C)CC3=O)cc1` (configuration not stated): the B-score result was “inactive”. `CCc1ccc(N(CC)c2ncnc3nc[nH]c23)cc1`: the B-score entry is “inactive”. Regarding `O=C(CCSCCc1ccccn1)Nc1nccs1`, the B-score result is “inactive”.

`COc1cccc(OC)c1C(=O)Nc1nnc(C(C)C)s1`: the B-score entry is “inactive”. Consider `COc1cccc(CNS(=O)(=O)c2ccc3c(c2)CC(C)N3C(=O)C2CCC2)c1` (configuration not stated), for which the B-score entry was “inactive”. Regarding `O=C(CNC(=O)c1ccc(F)cc1)c1ccccc1`, the B-score entry is “inactive”. On to `CCCC(=O)Nc1ccccc1N1CCN(C(=O)c2ccccc2)CC1`, for which the B-score result is “inactive”. As for `CCc1ccccc1NC1c2ccccc2C(=O)N1c1cccnc1` (configuration not stated), the B-score result was “inactive”. As for `O=C(COC(=O)c1ccccc1)Nc1ccccc1Sc1ccccc1`, the B-score is -9.75 (active).

`O=C(Nc1c2c(nc3ccccc13)CCCC2)c1ccccc1Br`: the B-score result is “inactive”. The same measure for `COc1cccc(COc2ccc(N(C)S(=O)(=O)c3ccccc3)cc2)c1`: -14.1 (active); for `COc1ccc(N2C(=O)c3ccccc3NC2c2ccc(OC)c(CN3CCOCC3)c2)cc1` (configuration not stated): “inactive”. For `CCCOc1ccc2c3c(c(=O)oc2c1OCCC)CCC3`, the B-score is -13.7 (active). With `CCOc1ccc(C(C)C)cc1S(=O)(=O)n1nc(C)cc1C`, the B-score was -10.1 (active). The same measure for `Cc1ccc(C(=O)Nc2ccc(C)c(S(=O)(=O)N(C)C)c2)s1`: “inactive”; for `COc1cccc(-c2coc3cc4oc(=O)c(CC(=O)O)c(C)c4cc23)c1`: “inactive”; for `COc1ccc(C(=O)N(Cc2ccc(N(C)C)cc2)C2CCS(=O)(=O)C2)cc1` (configuration not stated): “inactive”. On to `Cc1cccc(C(=O)Nc2ccc(C(=O)N/N=C/c3cccc(C)n3)cc2)c1`, for which the B-score entry was “inactive”. Consider `CCc1ccccc1NC(=O)/C(=C/c1ccccc1)c1ccccc1`, for which the B-score was -8.86 (active). As for `COc1ccc(/C=N/NC(=O)c2ccccc2)cc1OS(=O)(=O)c1ccccc1`, the B-score entry was “inactive”. Take `Cc1c(Cl)cccc1NC(=S)N(Cc1ccccc1)Cc1cccnc1`: the B-score entry was “inactive”. In the case of `O=C(COc1ccc(Cl)cc1Cl)N/N=C/c1ccccn1`, the B-score is -9.19 (active). In the case of `CCn1ccnc1CNC(=O)CC1C(=O)NCCN1Cc1ccc(F)cc1Cl` (configuration not stated), the B-score entry was “inactive”.

As to `CC1(C)C(C=C(Cl)Cl)C1C(=O)N(Cc1ccc(Cl)cc1)C1CCS(=O)(=O)C1` (configuration not stated), the B-score result was “inactive”.

For the compound `COc1ccc(/C=N/NC(=O)c2ccc3c(c2)OCCO3)c(OC)c1`, the B-score entry is “inactive”. On to `Cc1nc(N2CCN(c3ccccn3)CC2)c2c(C)c(C(=O)Nc3ccc(F)c(Cl)c3)sc2n1`, for which the B-score is -10.3 (active).

Turning to `COc1ccc(C2Nc3ccccc3C(=O)N2c2ccc(F)cc2)cc1Cn1nnc2ccccc21` (configuration not stated), the B-score entry is “inactive”. In the case of `COc1ccc2[nH]c(=O)c(C3c4cc(OC)c(OC)cc4CCN3C(=O)c3ccco3)cc2c1` (configuration not stated) it was “inactive”; in that of `O=C(Nc1ccc(Oc2ccccc2)cc1)c1ccco1`, -10.1 (active); in that of `COc1ccccc1NC(=O)C1CCCN1S(=O)(=O)c1ccc(Cl)cc1` (configuration not stated), “inactive”. The same measure for `C=CCn1c(SCC(=O)c2c(N)n(C)c(=O)n(C)c2=O)nc2sc(CC)cc2c1=O`: “inactive”; for `COc1ccccc1N1CCN(Cc2cc(OC)c3c(c2)OCO3)CC1`: “inactive”. `Cc1cc(C)c(SCCc2ccncc2)c(C)c1`: the B-score entry is “inactive”. For `Cc1ccc(Cl)cc1NC(=S)N(CCN(C)C)Cc1cccs1`, the B-score result is “inactive”. In the case of `COc1ccc2[nH]c(=O)c(CN(Cc3nnnn3CCc3ccccc3)CC3CCCO3)cc2c1` (configuration not stated), the B-score result was “inactive”. In the case of `COc1cnc(SCc2ccc(Cl)c(Cl)c2)nc1Cl` it was “inactive”.

`N#C/C=C/N1CCN(Cc2ccc3c(c2)OCO3)CC1`: the B-score result was “inactive”. For the compound `CCOC(=O)CSc1nc2c(c(=O)n(C)c(=O)n2C)n1Cc1ccccc1F`, the B-score entry is “inactive”. As for `CCOCCCNC(=O)Cc1cc(=O)[nH]c(=O)[nH]1`, the B-score result is “inactive”.

For the compound `COc1ccc(-c2nc(CCNC(=O)c3ccc(Br)o3)cs2)cc1`, the B-score is -10.5 (active).

In the case of `Cc1c(C(=O)N2CCCc3ccccc32)sc2nc(-c3ccccc3)cn12`, the B-score is -6.69 (active). As for `COc1ccc(-c2cc(C(F)(F)F)nc(NCc3cccnc3)n2)cc1`, the B-score result is “inactive”. For `Cc1ccc(S(=O)(=O)N(C)CC(=O)NCCc2c[nH]c3ccccc23)cc1`, the B-score result is “inactive”.

As for `CCOC(=O)Cc1cc(=O)[nH]c(/N=C(\N)Nc2ccc(OC)cc2)n1`, the B-score entry was “inactive”. In the case of `CCOc1ccc(OCC(=O)Nc2c3c(nn2C(C)(C)C)CS(=O)(=O)C3)cc1` it was “inactive”.

Consider `CCn1c(COc2cccc(OC)c2)nnc1SCC(=O)N1CCOCC1`, for which the B-score entry was “inactive”. `O=C(CN(c1ccccc1)S(=O)(=O)c1ccc(Cl)cc1)Nc1ccccc1C(=O)N1CCCC1`: the B-score entry is “inactive”. As to `CC1CCCN(C(C(=O)Nc2ccc(C(C)C)cc2)c2ccc3c(c2)OCO3)C1` (configuration not stated), the B-score was -7.66 (active). On to `CCCCCCOC(=O)NCC(O)c1ccccc1` (configuration not stated), for which the B-score result was “inactive”. In the case of `COc1cc(C(=S)N2CCOCC2)cc(OC)c1OC(=O)c1cc([N+](=O)[O-])cc([N+](=O)[O-])c1` it was “inactive”; in that of `Cc1ccccc1NC(=O)COc1cccc2c1CCNC2=O`, “inactive”; in that of `COc1ccccc1C(c1nnnn1C(C)(C)C)N1CCN(Cc2ccccc2)CC1` (configuration not stated), -21.5 (active). Turning to `COc1ccc(Cl)cc1NC(=O)CCN1CCOCC1`, the B-score result is “inactive”.

In the case of `CC1CCCN(CCCNC(=O)CN2C(=O)COc3ccc(S(=O)(=O)N4CCOCC4)cc32)C1` (configuration not stated), the B-score entry was “inactive”. In the case of `Cc1noc(C)c1C(=O)Nc1ccccn1` it was “inactive”.

Turning to `CC1(C)CC(=O)c2c(n(S(=O)(=O)c3ccccc3)c3ccc(NS(=O)(=O)c4ccccc4)cc23)C1`, the B-score entry was “inactive”. As for `O=C(/C=C/Sc1ncn[nH]1)c1ccc(Cl)cc1`, the B-score entry is “inactive”. For the compound `CCOc1ncccc1C(=O)NNC(=O)c1cccc(S(=O)(=O)Nc2ccccc2OC)c1`, the B-score result was “inactive”. As to `CN(C)c1ccc(CNC(=O)CN2C(=O)COc3ccc(S(=O)(=O)N4CCCC4)cc32)cc1`, the B-score result is “inactive”.
